CHRM1 antagonist = human M1 muscarinic receptor antagonists, primary screen, CHO-K1 cells, Fluo-8 calcium fluorescence, 1536-well; CHO-K1 hM1, ACh EC80 antagonist; inhibition, % at 3 µM; 1.3% of 360,000 active;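 active = percent inhibition above its own plate's cutoff, namely the mean of that plate's compound wells plus 3 SD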;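 also: peak over basal fluorescence ratio during 140 s after agonist addition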
Target sequence (P11229 whole entry, looked up): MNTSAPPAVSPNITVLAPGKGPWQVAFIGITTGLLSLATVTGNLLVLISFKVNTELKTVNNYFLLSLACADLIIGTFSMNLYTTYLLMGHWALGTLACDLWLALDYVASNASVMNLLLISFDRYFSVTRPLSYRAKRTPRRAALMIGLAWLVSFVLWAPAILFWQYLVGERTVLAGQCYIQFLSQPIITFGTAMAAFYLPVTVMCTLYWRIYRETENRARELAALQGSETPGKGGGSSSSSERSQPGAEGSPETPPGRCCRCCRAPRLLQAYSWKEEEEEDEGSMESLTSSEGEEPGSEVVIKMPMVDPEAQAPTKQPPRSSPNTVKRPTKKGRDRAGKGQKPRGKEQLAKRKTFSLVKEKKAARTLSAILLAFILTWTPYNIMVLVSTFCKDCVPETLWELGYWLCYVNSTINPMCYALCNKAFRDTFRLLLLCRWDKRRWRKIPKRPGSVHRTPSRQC
M1 PAM parental = nonselective calcium activators in parental CHO-K1 cells, primary screen, counter-screen for M1 PAM project, cell-based, Fluo-8 calcium fluorescence, full deck, 1536-well; ATP EC20; 0% at ATP EC20, 100% at ATP max; activation, % at 3 µM; 0.02% of 360,000 active;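 active = activation above the run cutoff, the mean activation of all test compounds plus 3 SD, cut at about 40% in these data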;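 also: peak over basal fluorescence ratio in a 140 s read after ATP addition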
CHO-K1 Ca ag = counter-screen for M1 agonists: effect in parental CHO-K1 cells; Fluo-8 calcium fluorescence; scaled to maximal ATP response, vehicle zero; activation, % at 3 µM; 0.48% of 360,000 active; AID 602248, 2012; in the data active = activation above about 15%;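 also: untransfected CHO-K1 host cells lacking M1 receptor as counterscreen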
CHRM1 PAM = human M1 muscarinic receptor positive allosteric modulators, primary screen, CHO-K1 cells, Fluo-8 calcium fluorescence, 1536-well | Muscarinic acetylcholine receptor M1 (Homo sapiens), P11229 | AID 588819, 2011 | 0.088% of 360,000 active | CHO-K1 hM1, ACh EC20; 0% = ACh EC20, 100% = maximal ACh | activation, % at 3 µM; in the data active = activation above about 19%, passing the limit was not always enough
M1 ag = human M1 muscarinic receptor agonists, primary screen, Fluo-8 calcium fluorescence, CHO-K1 cells, HTS | Muscarinic acetylcholine receptor M1 (Homo sapiens), P11229 | CHO-K1 hM1, agonist mode; 0% DMSO, 100% acetylcholine EC100 | activation, % at 3 µM | 0.33% of 360,000 active | AID 588814, 2011;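 active = activation above the run's mean compound activation plus 3 SD, cut at about 16% in these data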;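 also: peak over basal fluorescence ratio within a 140 s kinetic read after compound addition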
CHO-K1 Ca antag = counter-screen for M1 antagonists: effect in parental CHO-K1 cells. ATP-induced calcium, Fluo-8 fluorescence. inhibition, % at 3 µM. 0.6% of 360,000 active. AID 602250;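 active = inhibition above a per-plate cutoff, the plate's mean sample inhibition plus 3 SD, cut at about 24% in these data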
Large screens that a line does not name were inactive; ! = not confirmed by another sample. Hits are enriched below; roughly 2.3% of the tested compounds scored in any of these assays.

C=CC(O)(C#CCN(CC)CC)c1ccccc1 (stereo not given)	CHRM1 antagonist 37.9
COC(=O)C1=C(C)N(Cc2ccccc2)C(=NCCCCO)N[C@H]1CCc1ccccc1	none
Cc1ccc(SC[C@H](c2ccccc2)N2CCN(C)CCC2=O)cc1	CHRM1 antagonist 33
O=C(CNc1ccccc1)Nc1cccc2ccccc12	none
COc1ccc(-n2nc(C(=O)NCC(=O)N3CCN(c4ccccn4)CC3)c3ccccc3c2=O)cc1OC	CHRM1 antagonist 37
CNC(C)C(=O)NC(C(=O)N1CCCC1C(=O)Nc1ccc2[nH]ccc2c1)C(C)C (stereo not given)	none
O=C(Nc1cccc([N+](=O)[O-])c1)NC1CCCCCCC1	CHO-K1 Ca ag 16
CCN(c1cccc(C(F)(F)F)c1)S(=O)(=O)c1ccc2c(c1)CCN2C(=O)C1CC1	CHRM1 antagonist 33.0
O=C(c1cccc(C(F)(F)F)c1)C1CCCN(Cc2ccc(OCCO)cc2)C1 (stereo not given)	CHRM1 antagonist 65.7, CHO-K1 Ca ag 22.8
O=c1[nH]ncc(N2CCN(Cc3ccccc3)CC2)c1Cl	CHO-K1 Ca antag 26
CCOc1cccc(CN2CCCC(C(=O)Nc3cccc(-n4cccn4)c3)C2)c1 (stereo not given)	none
OC12CCCCC1C(c1ccc3c(c1)OCO3)N(Cc1ccc(F)cc1)CC2 (stereo not given)	CHO-K1 Ca ag 26.5
O=C1/C(=C/c2ccccc2)CCC1C1CCCC1 (stereo not given)	none
O=C(Nc1ccc(Cl)cc1)Nc1ccc(N2CCOCC2)cc1	none
Cc1ccc(NC(=O)/C=C\C(=O)NCC(=O)O)cc1C	none
O=C(NN1C(=O)NC2(CCCCC2)C1=O)c1ccc(-c2ccc(Cl)cc2)o1	CHRM1 antagonist 29.4
CSc1nsc(SC)c1NC(=O)Nc1ccccn1	M1 PAM parental 49.2
COc1cccc(NC(=S)NC2CC(C)(C)NC(C)(C)C2)c1	CHO-K1 Ca antag 26.1
OC[C@@H]1CN(Cc2ccc3c(c2)OCO3)C[C@H](n2cnc3c(NCc4ccncc4)ncnc32)O1	none
c1ccc(Cn2c(NCc3ccco3)nc3ccccc32)cc1	CHO-K1 Ca antag 25.1
O=C(CNC(=O)C1CCCCC1)Nc1cc(Cl)ccc1Cl	CHO-K1 Ca antag 24.8
COC(=O)c1ccc(-c2noc(CN3CCCCC3c3nccn3C)n2)cc1 (stereo not given)	CHRM1 antagonist 35
CC(C)N(C(=S)NCc1ccccc1)C(C)C	CHO-K1 Ca antag 25.9
COc1ccc(CCN(/C=C2\Sc3ccccc3C2=O)C(C)=O)cc1OC	none
CCCc1ncc(C(O)c2ccccc2OC)n1C (stereo not given)	none
O=C(CCCn1c(SCc2ccccc2F)nc2ccccc2c1=O)NCC1CCCO1 (stereo not given)	CHO-K1 Ca ag 16.6
C/C=C1\NC(=O)[C@H](C)NC(=O)[C@@H](NC(=O)[C@H](Cc2ccc(O)cc2)NC(=O)[C@@H](NC(=O)/C(C)=C/C)C(C)C)[C@@H](C)OC(=O)[C@H](CC(C)C)NC(=O)[C@@H](CCC(=O)O)NC1=O	none
CC[C@@]1(C(=O)OC)N[C@H](CN(C)C(=O)NC(C)C)[C@@H]2C(=O)N(C)C(=O)[C@@H]21	none
COCc1cc(C)nc(SCC(=O)Nc2ccccc2N2CCOCC2)c1C#N	none
Cc1[nH]n(C(N)=S)c(=O)c1N=Nc1cccc([N+](=O)[O-])c1C	CHO-K1 Ca ag 25.8
O=C(Nc1cccc([N+](=O)[O-])c1)C1CC(=O)N(C2CCCCC2)C1 (stereo not given)	none
Cc1ccccc1-n1nnnc1SC(C)C(=O)Nc1ccc(N2CCN(C)CC2)cc1 (stereo not given)	CHRM1 antagonist 50.5
Cn1c(=O)oc2cc(S(=O)(=O)N3CCCC(C(=O)NCc4ccc5c(c4)OCO5)C3)ccc21 (stereo not given)	none
CCC(C)(C)NC(=O)C(c1ccc(OC)cc1)N(C(=O)CCC(=O)Nc1cc(C)on1)c1cc(OC)ccc1OC (stereo not given)	none
C[C@@H](NC(=O)c1nc[nH]c1C(=O)OCc1ccccc1)c1ccccc1	none
Brc1cccc(OCCCCN2CCCCC2)c1	CHRM1 antagonist 78
S=c1[nH]nc(-c2ccncc2)n1/N=C/C=C/c1ccco1	none
COCCC(=O)N1CCC(C(=O)Nc2ccc(Oc3ccccc3)nc2)CC1	none
NC(=O)c1ccsc1NC(=O)COC(=O)Cc1ccc(F)cc1	CHO-K1 Ca ag 17
CCN(CC)CC#CCC(O)(c1ccccc1)c1ccc(Br)cc1 (stereo not given)	CHRM1 antagonist 91.7
CC(C)=CCN1CCN(Cc2cc(F)ccc2-n2nc(C)cc2C)CC1CCO (stereo not given)	none
CCOC(=O)c1ccc(NC(=S)N2CCSC2c2ccc(Cl)cc2)cc1 (stereo not given)	CHRM1 antagonist 45, M1 ag 34
COc1ccc(CNC(=O)CCN2C(=O)[C@@H]3Cc4ccccc4CN3C2=O)cc1	none
CC(=O)c1ccc(N2CCN(c3ccccc3O)CC2)c([N+](=O)[O-])c1	CHRM1 antagonist 37.0, CHO-K1 Ca ag 19.0
CC(C)c1nc(=S)n(-c2ccccc2)[nH]1	CHO-K1 Ca antag 28
O=C(CCCOC(=O)c1ccc(O)cc1O)c1ccc(Br)cc1	CHRM1 antagonist 19
COC(=O)c1ccc(NC(=O)CN2CCN(c3ccccn3)CC2)cc1	none
COC(C[C@H]1O[C@@H]1[C@H](O)COCc1ccccc1)OC	none
COC(=O)C1(C)COP(=O)(Nc2ccc(OC)cc2)OC1 (stereo not given)	none
CCOC(=O)/C(=C/C=C1\Sc2cc(C)c(C)cc2N1CC)C(C)=O	CHRM1 antagonist 33, CHO-K1 Ca ag 22, M1 ag 51
CCCCOC(=O)Nc1ccc(C(=O)OCCC)cc1	CHO-K1 Ca antag 24
COc1ccc(OC)c(CCNC(=O)c2ccc3c(c2)N(Cc2ccccc2)CCS3)c1	none
O=C(O)c1ccccc1-c1c2cc(I)c(=O)c(I)c-2oc2c(I)c(O)c(I)cc12	CHRM1 antagonist 78!, CHO-K1 Ca ag 190, M1 ag 279, CHO-K1 Ca antag 71
Cc1ccc(S(=O)(=O)N2CCC(=O)N([C@H](COC(=O)Nc3ccccc3)Cc3ccccc3)CC2)cc1	none (no result: CHRM1 antagonist, CHRM1 PAM, M1 ag)
O=C(COc1cccnc1[N+](=O)[O-])Nc1ccc2c(c1)CCC2	CHRM1 antagonist 36
